Hits are enriched below; roughly 5.4% of the tested compounds scored in any of these assays.
M18AAP inhibitor – blocks P. falciparum M18 aspartyl aminopeptidase; hit rate 1.2% among 290,000; recombinant PfM18AAP, H-Glu-NHMec fluorogenic cleavage; inhibition, % at 7.35 µM; AID 1822;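 active = inhibition above the campaign mean inhibition over all tested compounds plus 3 SD, cut at about 28% in these data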;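 note: 0% = plate median of test compound wells and 100% = 2 mM ZnCl2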
MIN6 prolif – MIN6 beta-cell proliferation induction | MIN6 cells proliferation, ATPlite luminescence, 48 h; cells starved in 0.2% serum; 100% = growth in 10% serum | proliferation, % at 10 µM | hit rate 0.29% among 330,000 | AID 2380;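 active = compounds whose signal lies at least 3.5 SD above the mean of all wells on their plate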;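 note: 0% = DMSO-treated cells in low-serum medium and 100% = 10% serum control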
Exocytosis inh – lytic granule exocytosis inhibition. inhibition, % at 10 µM. hit rate 0.66% among 360,000. AID 651702. TALL-104 LAMP-1 surface exposure, flow cytometry; cells stimulated with thapsigargin and PMA;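 active = inhibition above about 55%, limit read from the data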
GASC-1 inh – blocks human GASC-1 demethylase activity; inhibition, % at 2.35 µM; hit rate 0.069% among 330,000; AID 2099; GST-JMJD2C(1-420) H3K9me3 demethylation, DELFIA europium;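 active = more than half of a compound's replicate wells show inhibition beyond 50%, single wells judged on their own value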;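 note: signal counts dimethyl H3K9 product captured on neutravidin plate; 0% = median of DMSO wells and 100% = 0.3 times that DMSO median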
Target sequence (Q9H3R0 1-420 limits assumed): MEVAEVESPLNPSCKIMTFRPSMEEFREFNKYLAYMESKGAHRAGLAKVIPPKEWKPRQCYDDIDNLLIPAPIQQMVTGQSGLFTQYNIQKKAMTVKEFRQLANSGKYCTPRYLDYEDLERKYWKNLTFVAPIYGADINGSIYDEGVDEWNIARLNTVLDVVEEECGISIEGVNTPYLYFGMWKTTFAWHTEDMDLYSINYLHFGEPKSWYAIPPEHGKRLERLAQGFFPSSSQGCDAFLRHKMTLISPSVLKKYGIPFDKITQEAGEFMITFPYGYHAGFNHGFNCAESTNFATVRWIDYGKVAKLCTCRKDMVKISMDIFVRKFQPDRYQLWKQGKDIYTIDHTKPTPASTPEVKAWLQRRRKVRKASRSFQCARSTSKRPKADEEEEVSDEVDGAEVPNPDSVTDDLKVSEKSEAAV
SMARCA2 activ – increases SMARCA2 function in MMTV reporter cells; activation, % at 9.1 µM; MG213 cells, MMTV-luciferase reporter, dexamethasone, overnight; hit rate 1% among 370,000; AID 652017; in the data active = activation above about 7.8%;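 note: 0% = vehicle wells and 100% = reference activator wells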
ALR inh – blocks human ALR sulfhydryl oxidase activity. hit rate 3.8% among 290,000. inhibition, % (no concentration beside the values). purified ALR, DTT oxidation, H2O2 HRP-luminol luminescence. P55789;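 active = mean replicate inhibition above about 79%, with every replicate also reaching it, limit read from the data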
Target sequence (P55789 whole entry, looked up): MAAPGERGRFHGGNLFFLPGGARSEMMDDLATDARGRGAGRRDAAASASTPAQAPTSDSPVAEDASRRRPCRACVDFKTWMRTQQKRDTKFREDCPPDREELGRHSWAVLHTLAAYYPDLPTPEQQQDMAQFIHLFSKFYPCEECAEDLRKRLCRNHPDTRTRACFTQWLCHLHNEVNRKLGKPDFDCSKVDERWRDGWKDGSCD
* marks the source's active call; other numbers are inactive results.

What do the screens show for `COc1ccccc1OCC(=O)Nc1ccc(N2CCOCC2)cc1N1CCOCC1`?
MIN6 prolif: 2.4; Exocytosis inh: 4.2; GASC-1 inh: 8.5; SMARCA2 activ: -2.1; ALR inh: 6.5

What do the screens show for `O=C(c1cc2cc(Br)ccc2o1)N1CCOCC1`?
M18AAP inhibitor: -0.1; MIN6 prolif: -4.0; Exocytosis inh: -1.9; GASC-1 inh: 17.1; SMARCA2 activ: 3.1

Results for CN=C1S/C(=C\c2ccc(Cl)cc2)C(=O)N1C ?
M18AAP inhibitor: -4.4; MIN6 prolif: -1.3; Exocytosis inh: -0.7; GASC-1 inh: 11.9; SMARCA2 activ: 2.3; ALR inh: -3.6

How did COc1ccc(/C=N/n2cncn2)cc1CSc1ccccn1 do in these assays?
M18AAP inhibitor: 2.8; MIN6 prolif: 1.0; Exocytosis inh: -1.6; GASC-1 inh: 6.1; SMARCA2 activ: 0.2; ALR inh: 99.1*

Results for Cc1cccc(NCc2ccccc2O)c1C ?
M18AAP inhibitor: 4.8; MIN6 prolif: -1.0; Exocytosis inh: 1.7; GASC-1 inh: -3.7; SMARCA2 activ: -2.7; ALR inh: 99.5*

Results for O=C(N/N=C/c1cccc([N+](=O)[O-])c1)C1CC1c1ccccc1 (configuration not stated) ?
M18AAP inhibitor: -5.3; MIN6 prolif: -0.8; Exocytosis inh: -1.3; GASC-1 inh: 2.7; SMARCA2 activ: 9.1*; ALR inh: -1.5

Results for Nc1c(N2CCN(c3ccccc3)CC2)c2ccccc2oc1=O ?
M18AAP inhibitor: 22.5; MIN6 prolif: -0.7; Exocytosis inh: 4.4; GASC-1 inh: -18.5; SMARCA2 activ: 1.3; ALR inh: 97.7*

What do the screens show for `CC(C)c1ccc(NC(=O)Nc2nc(C(N)COCc3ccccc3)cs2)cc1` (configuration not stated)?
Exocytosis inh: 15.0; SMARCA2 activ: -6.3

What do the screens show for `CCCCCCCCN1C(=O)[C@@H](CC(=O)N2CCCCC2)C[C@@]2(C(=O)OC)C1=C[C@H](COCc1ccccc1)O[C@@H]2C`?
SMARCA2 activ: -1.6

Results for CC(=O)Nc1cccc(NC(=O)c2cccc(-c3ccc(O)cc3)c2)c1 ?
M18AAP inhibitor: 3.1; MIN6 prolif: 0.3; Exocytosis inh: 3.6; GASC-1 inh: -3.6; SMARCA2 activ: -3.2; ALR inh: 98.5*

Results for CCOC(=O)N1CCC(N2CCN(CCC(C)C)C(CCO)C2)CC1 (configuration not stated) ?
M18AAP inhibitor: 0.2; MIN6 prolif: -1.0; Exocytosis inh: -9.9; GASC-1 inh: 5.5; SMARCA2 activ: -3.3; ALR inh: -5.0

Results for CCOC(=O)c1c(-c2ccc(C)o2)csc1NC(=O)CSc1nncs1 ?
M18AAP inhibitor: -97.5; MIN6 prolif: -3.8; Exocytosis inh: 89.6*; GASC-1 inh: 0.6; SMARCA2 activ: 1.1; ALR inh: 8.5

Results for COc1ccc(-c2noc(CN(C)S(=O)(=O)c3ccccc3)n2)cc1OC ?
M18AAP inhibitor: 2.1; MIN6 prolif: -1.4; Exocytosis inh: -1.1; GASC-1 inh: -2.0; SMARCA2 activ: 3.0; ALR inh: 96.6*

What do the screens show for `Cc1ccn2c(NC3CCCCC3)c(-c3cccc(SC4CCCCC4)c3)nc2c1`?
MIN6 prolif: -6.1; Exocytosis inh: 6.7; GASC-1 inh: -6.0; SMARCA2 activ: -0.7; ALR inh: -1.2

What do the screens show for `CCCC(=O)N1CCCC(C(=O)c2ccc(OC)c(OC)c2)C1` (configuration not stated)?
M18AAP inhibitor: -14.5; MIN6 prolif: -3.3; Exocytosis inh: 2.1; GASC-1 inh: 10.1; SMARCA2 activ: 2.0

What do the screens show for `O=S(=O)(c1ccc(Br)cc1)N1CCN=C1SCc1cccnc1`?
M18AAP inhibitor: -7.2; MIN6 prolif: -0.3; Exocytosis inh: 1.6; GASC-1 inh: 6.8; SMARCA2 activ: 1.1; ALR inh: inconclusive

What do the screens show for `Cc1ccc(-c2cc(NC(=O)Cc3c(C)[nH]c4ccccc34)ccc2Nc2cccnc2)cc1`?
SMARCA2 activ: -3.7

How did Cc1cc(Nc2ccccc2)n(-c2cccc(Cl)c2)n1 do in these assays?
M18AAP inhibitor: -5.2; MIN6 prolif: -1.5; Exocytosis inh: -0.8; GASC-1 inh: -4.0; SMARCA2 activ: -2.0; ALR inh: 99.3*

Results for CCCCCCCCN1C(=O)[C@@H](CC(=O)NCCCOC)C[C@@]2(C(=O)OC)C1=C[C@H](C1CCCC1)O[C@@H]2C ?
SMARCA2 activ: -4.3

How did Oc1cc2c(c(Cl)c1O)CCNCC2c1ccccc1 (configuration not stated) do in these assays?
MIN6 prolif: -7.1; Exocytosis inh: 0.0; GASC-1 inh: -5.8; SMARCA2 activ: -2.5; ALR inh: 98.7*

Results for COCCn1c(=NC(=O)CSC(C)=O)sc2cc(OC)ccc21 ?
M18AAP inhibitor: 15.2; MIN6 prolif: -6.6; Exocytosis inh: -3.9; GASC-1 inh: -9.3; SMARCA2 activ: 4.1; ALR inh: 97.7*

What do the screens show for `COc1ccc(CCn2c(N3CCOCC3)nc3c2c(=O)[nH]c(=O)n3C)cc1`?
M18AAP inhibitor: -0.9; MIN6 prolif: 0.2; Exocytosis inh: 3.7; GASC-1 inh: 16.8; SMARCA2 activ: 0.3; ALR inh: 99.2*

Results for Cc1ccc(-c2[nH]c(-c3ccc(C(=O)O)cc3)nc2-c2ccccc2)cc1 ?
M18AAP inhibitor: -6.3; MIN6 prolif: 0.0; Exocytosis inh: -2.8; GASC-1 inh: -3.5; SMARCA2 activ: -3.1; ALR inh: 99.3*

How did CCN(CC)c1ccc(/C=C/C(=O)C2C(=O)C=C(C)OC2=O)cc1 (configuration not stated) do in these assays?
M18AAP inhibitor: 9.9; MIN6 prolif: -2.4; Exocytosis inh: -0.6; GASC-1 inh: 6.7; SMARCA2 activ: 5.4; ALR inh: 98.8*

Results for CC(C)(C)c1ccc(S(=O)(=O)N2CCC(C(=O)NCc3cccs3)CC2)cc1 ?
SMARCA2 activ: -4.8

How did COc1ccc(NC(=O)CSCC(=O)Nc2cccc3ncccc23)cc1 do in these assays?
MIN6 prolif: -0.1; Exocytosis inh: 2.7; GASC-1 inh: 0.0; SMARCA2 activ: -0.6; ALR inh: 18.5

Results for CCc1ccc2oc(C(=O)Nc3nonc3C)c(C)c2c1 ?
M18AAP inhibitor: -1.0; MIN6 prolif: -1.4; Exocytosis inh: -2.4; GASC-1 inh: -2.4; SMARCA2 activ: 1.5; ALR inh: -1.8

What do the screens show for `CCN(CC)c1ccc(-n2c(C)c(C(C)=O)c(C(C)=O)c2C)cc1`?
M18AAP inhibitor: 28.2*; MIN6 prolif: 0.8; Exocytosis inh: 0.6; GASC-1 inh: 2.0; SMARCA2 activ: -3.8

What do the screens show for `COC(=O)Cc1c(C)c2ccc(OC(=O)c3ccccc3)cc2oc1=O`?
M18AAP inhibitor: -17.1; MIN6 prolif: -0.2; Exocytosis inh: -0.9; GASC-1 inh: inconclusive; SMARCA2 activ: -2.0; ALR inh: 98.1*

Screening data deposited in PubChem by several laboratories.
